One assay has as its system Staphylococcus aureus. As to conditions: Concentration 20 uM; ASSAY_TEST Inhibition of Bacterial Growth; detection method Absorption (OD600); MEDIA CAMHB; plate type 384well; NBS; CORNING #3640; time 18 hr.
The test system of the next assay is Escherichia coli. The conditions noted are these: Concentration 20 uM; ASSAY_TEST Inhibition of Bacterial Growth; detection method Absorption (OD600); MEDIA CAMHB; plate type 384well; NBS; CORNING #3640; time 18 hr.

Potency and affinity values are given separately.

A word on the Inhibition: it is the drop in the measured response relative to a control, in per cent.

Take `COc1cc(C)c(/C=C/C(C)=C/C=C/C(C)=C/C(=O)O)c(C)c1C` [ACITRETIN]: the Inhibition in the assay with Staphylococcus aureus is given as -32.23%; with Escherichia coli, 4.27%.
In the case of `CC(COc1ccccc1Cc1ccccc1)N1CCCCC1.O=P(O)(O)O` (stereo not given), the figures for the Inhibition in the assay with Staphylococcus aureus and with Escherichia coli were 12.26% and 7.84%, respectively.
For the compound `COc1ccc2cc([C@H](C)C(=O)[O-])ccc2c1.[Na+]` [NAPROXEN SODIUM], the Inhibition with Staphylococcus aureus stood at 6.58%.
Take `CN(C)CCCN1c2ccccc2CCc2ccc(Cl)cc21.Cl` [CLOMIPRAMINE HYDROCHLORIDE]: the results for the Inhibition in the assay with Staphylococcus aureus and in the assay with Escherichia coli were 14.19% and 7.04%, respectively.
As to `Cc1nccn1CC1CCc2c(c3ccccc3n2C)C1=O` (stereo not given) [ONDANSETRON], the Inhibition in the assay on Staphylococcus aureus is listed as 4.05%; in the assay with Escherichia coli, 7.33%.
Turning to `N[C@@H]1CONC1=O` [CYCLOSERINE], the Inhibition with Staphylococcus aureus is given as 14.71%; in the assay with Escherichia coli it was 1.47%.
As to `Cc1cnc(C(=O)NCCc2ccc(S(=O)(=O)NC(=O)NC3CCCCC3)cc2)cn1` [GLIPIZIDE], the Inhibition in the assay with Staphylococcus aureus turned out to be 13.08%.
Regarding `Cn1cnc([N+](=O)[O-])c1Sc1ncnc2[nH]cnc12` [AZATHIOPRINE], the figures for the Inhibition with Staphylococcus aureus and in the assay with Escherichia coli were 18.19% and 3.51%, respectively.
Consider `CC1=C(C(=O)O)N2C(=O)[C@@H](NC(=O)[C@H](N)c3ccccc3)[C@H]2SC1.O` [CEPHALEXIN], for which the Inhibition in the assay on Staphylococcus aureus is -0.36%.
With `CN(Cc1cnc2nc(N)nc(N)c2n1)c1ccc(C(=O)N[C@@H](CCC(=O)O)C(=O)O)cc1.O`, the Inhibition in the assay with Staphylococcus aureus is reported as 8.23%.
Consider `O=C(O)c1cc(-c2ccc(F)cc2F)ccc1O` [DIFLUNISAL], for which the Inhibition in the assay with Staphylococcus aureus is -11.25%; in the assay with Escherichia coli, 6.27%.
For `Cl.O.O=C1N(c2ccccc2)c2ccccc2C1(Cc1ccncc1)Cc1ccncc1` the same measures were 4.07% and 3.98%.

Values taken from ChEMBL document CHEMBL4513141, “CO-ADD screening of NIH (USA) - Clinical Collection” (2021).
